Results filed as inconclusive are left out. Values without a mark were called inactive. Calls follow the shape of the dose curve; as a rule, active = well fitted activation curve with a large enough effect in the signal ratio in the repeat runs (not every such curve was filed as active); inconclusive = weak or mixed curves; inactive = flat fitted curve, though single readings scatter; the % refers to the signal ratio.
% is scaled to controls: 0 for no effect and ±100 for the full control effect.

The experiment can be described thus: qHTS assay to identify small molecule agonists of the TGF-beta/Smad signaling pathway (AID 1346859). Conditions: SBE-bla HEK293T, TGF-beta/Smad beta-lactamase reporter, 5 h; series mostly up to 76.8 µM; activation: at the top concentration. The source says:
U.S. Tox21 Program National Center for Advancing Translational Sciences [NCATS] NIH Chemical Genomics Center [NCGC] U.S. Environmental Protection Agency [EPA] National Institutes of Environmental Health Sciences [NIEHS] National Toxicology Program [NTP] U.S. Food and Drug Administration [FDA] Tox21 Assay Overview: Transforming growth factor beta (TGF-beta) superfamily consists of a large number of structurally related dimeric proteins that act as hormones or local mediators in regulating a wide range of biological functions. This superfamily includes TGF-betas themselves, the bone morphogenetic proteins (BMPs) and the activins. These ligands induce oligomerization of serine/threonine receptor kinases and phosphorylate the cytoplasmic signaling molecules of Smad protein family. CellSensor SBE-bla HEK 293T cell line (Life Technologies, Carlsbad, CA), responsive to TGF-beta was used to screen Tox21 10K compound library for identification of agonists/antagonists of the Smad signaling pathway. This cell line contains a beta-lactamase reporter gene under control of the Smad binding element (SBE) stably integrated into HEK 293T cells.
Tox21 Assay Protocol Summary: SBE-bla HEK 293T cells were dispensed at 4,000/well in 6 uL of assay medium into black wall/clear-bottom 1536-well plates using a Multidrop Combi (ThermoFisher Scientific, Waltham, MA) dispenser. After the assay plates were incubated at 37 C and 5% CO2 for an overnight, 23 nL of compounds dissolved in DMSO, positive controls or DMSO only was transferred to the assay plate by a Pintool station (Kalypsys, San Diego, CA). The assay plates were incubated at 37 C and 5% CO2 for 5 hr. One uL of LiveBLAzer B/G FRET substrate (Life Technologies) was added using a Flying Reagent Dispenser (Aurora Discovery, San Diego, CA) and the plates were incubated at room temperature for 2 hr. Fluorescence intensity (405 nm excitation, 460 nm and 530 nm emissions) was measured using an Envision plate reader (PerkinElmer, Shelton, CT).
For the compound `O=C(Cn1ccnc1[N+](=O)[O-])NCc1ccccc1`, the “activation” value is 1.22% [at 35.3 µM].

Turning to `C=CCOC(=O)CCCCCC`, the “activation” value is 0.86%. The figure for `CC(C)NC(=O)c1ccc(C=O)cc1` is -1.17% [at 35.3 µM]; for `CC(C)c1ccc(C=O)cc1` it is -1.14%.

Regarding `CCCc1ccc(O)cc1`, the “activation” value was 0.786%. For `C/C(=C1\CCOC(=O)S1)N(C=O)Cc1cnc(C)nc1N`, the “activation” value was -2.29% [at 35.3 µM]. Regarding `CC1c2ccccc2CN1NC(=O)c1ccc(Cl)c(S(N)(=O)=O)c1` (stereo not given), the “activation” value is -0.857% [at 35.3 µM]. The figure for `CN(C)CC/C=C1/c2ccccc2COc2ccc(CC(=O)O)cc21` is 0.2% [at 35.3 µM]. Turning to `O=C(O)CCCCCC(=O)O`, the “activation” value was -3%. Take `CN(C)CCN(C)CCO`: the “activation” value is -0.983%. As for `Cc1cc(C)c(C(=O)O)c(C)c1`, the “activation” value was 2.29%.

With `C#CCN[C@@H]1CCc2ccccc21`, the “activation” value was -0.505% [at 35.3 µM]. `CN1C[C@@H]2C[C@H]1CN2c1cc2c(cc1F)c(=O)c(C(=O)O)cn2C1CC1`: the activation is 0.101% [at 15.8 µM].

`Cc1ccc(C(=O)O)cc1[N+](=O)[O-]`: the “activation” value was 0.263%.

Take `CC1(C)[C@H]2CC[C@](C)(C2)[C@H]1O`: the “activation” value was -0.53%. With `CCCCCC/C=C/C(=O)OC`, the “activation” value is -0.0436%.

For `C/C=C(\C)C(C)=O`, the “activation” value is 0.602%. The figure for `CO[C@@]1(NC(=O)Cc2cccs2)C(=O)N2C(C(=O)O)=C(COC(N)=O)CS[C@@H]21` is 4.06% [at 35.3 µM]. For `[O]=[Mo](=[O])=[O]`, the activation was 0.212% [at 15.8 µM].

Take `CC1=NN(c2ccc(S(=O)(=O)O)cc2)C(=O)C1`: the “activation” value is -0.35%.

As to `OC[C@@H](O)C(O)[C@@H](O)CO` (stereo not given in full), the “activation” value was -4.34%. As for `C=CCSSCCC`, the “activation” value was 0%. As for `O=C(CCCCC(=O)Nc1c(I)cc(I)c(C(=O)O)c1I)Nc1c(I)cc(I)c(C(=O)O)c1I`, the “activation” value was 3.87% [at 35.3 µM]. On to `O=C1NC(c2ccccc2)(c2ccccc2)C(=O)N1COP(=O)(O)O`, for which the “activation” value was 1.19% [at 35.3 µM]. The figure for `CCCSSCCC` is -0.652%; for `COc1ccc(CCO)cc1` it is 0.193%. The figure for `CCCCCCCCCCCCCCC(=O)NC(CO)CCCCCCCCCCCCCC` (stereo not given) is -0.238%. `C=C(C)[C@@H]1CC=C(C)CC1`: the “activation” value is 0.415%. The figure for `CN(C)CCOC(=O)C(c1ccccc1)C1(O)CCCC1` (stereo not given) is -1.59% [at 35.3 µM].

For `C=CC(=O)OCC1CCCO1` (stereo not given), the “activation” value is 1.82%. On to `CC(=O)CCC1=C(C)CCCC1(C)C`, for which the “activation” value was -0.0873%. As to `Cc1c(N)cccc1Cl`, the “activation” value was -4.92%.

With `CC1(C)O[C@H]2CC(=O)OC[C@]23[C@H]2CC[C@@]4(C)[C@H](c5ccoc5)OC(=O)[C@H]5O[C@]54[C@]2(C)C(=O)C[C@@H]13`, the “activation” value is 1.32% [at 35.3 µM].

In the case of `CCCCCc1cccc(=O)o1`, the “activation” value is -0.0315%. As to `OC[C@H]1O[C@@H](O[C@@H]2[C@@H](CO)O[C@](O)(CO)[C@H]2O)[C@H](O)[C@@H](O)[C@H]1O`, the “activation” value is -0.509% [at 35.3 µM]. With `CC(=O)OC1CCCCC1C(C)(C)C` (stereo not given), the “activation” value is -1.4%. The figure for `CCN(CC)CCN` is -1.29% [at 35.3 µM]; for `COS(=O)(=O)O` it is 1.24%; for `COC(=O)c1cccc(Cl)c1` it is -1.32%. In the case of `COc1cc(OC)nc(O[C@H](C(=O)O)C(OC)(c2ccccc2)c2ccccc2)n1`, the “activation” value was -5.05% [at 35.3 µM].

Source of the values: PubChem BioAssay (Tox21).
